# Bioassay records: PubChem, National Center for Advancing Translational Sciences (NCATS)
# CHX counter: Cycloheximide Counterscreen for Small Molecule Inhibitors of Shiga Toxin; cell reporter, cycloheximide protein synthesis inhibition counterscreen; actives 12% (n = 300,000); max response, %; AID 2314, 2010; in the data active = max response mostly above about 13%, no sharp cut-off; inactive = mostly below about 14%; also: read at 38.3 µM for the half of the compounds with a filed dose; 0% is about no effect
# AMA1-RON2 inh: qHTS for Inhibitors of AMA1-RON; Towards Development of Antimalarial Drug Lead: Primary Screen | AID 720542, 2013 | actives 0.2% (n = 360,000) | Potency, µM (top dose mostly 58.2 µM), without a hit: top-dose activity change, negative = inhibition, most hits filed as inhibitors | AlphaScreen AMA1-biotinylated RON2 peptide binding | Plasmodium falciparum AMA1 (3D7) - RON2 peptide interaction;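 also: potency is read from the fitted curve at half-maximal effect; 0% = vehicle wells and -100% = peptide control; nearly all actives have a fitted effect of over 45% in size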
#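 AMA1 (3D7) with his tag at 25 nM final met compounds first, then biotinylated RON2 peptide at 25 nM; detection used donor plus acceptor beads, 10 µg/mL apiece, read by AlphaScreen after 30 min at room temperature.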
# Shiga inhibitor: A qHTS for Small Molecule Inhibitors of Shiga Toxin; inhibition, % at 38.7 µM; actives 9.2% (n = 290,000); Vero cells, Shiga toxin protein synthesis inhibition reporter; in the data active = inhibition mostly above about 28%, no sharp cut-off; inactive = mostly below about 43%; also: 0% is about no effect
# Pf growth 96h: Primary qHTS for delayed death inhibitors of the malarial parasite plastid, 96 hour incubation; P. falciparum luciferase reporter growth, 96 h; actives 6.9% (n = 320,000); Potency, µM (series often up to 28.7 µM), inactives show at the highest dose activity change, negative = inhibition, hits mostly inhibitors; also: potency is read from the fitted curve at half-maximal effect; % is scaled to controls: 0 for no effect and ±100 for the full control effect
#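 Compounds incubated with erythrocytes infected by luciferase-expressing P. falciparum (2% hematocrit, 0.05% parasitemia final) for 96 hours, 37 C in 5% CO2. Growth inhibition scored as decreased luciferase luminescence.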
# Pf growth 48h: Primary qHTS for delayed death inhibitors of the malarial parasite plastid, 48 hour incubation. P. falciparum luciferase growth in erythrocytes, 48 h. Potency, µM (top dose mostly 28.7 µM), for inactives: at the highest dose activity change, negative = inhibition, hits mostly inhibitors. actives 5.9% (n = 310,000). AID 504832, 2011; also: potency is read from the fitted curve at half-maximal effect; % is scaled to controls: 0 for no effect and ±100 for the full control effect
#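 Firefly luciferase activity from engineered P. falciparum reports growth; inhibitors lower the luminescent signal. Cultures contained 2% hematocrit erythrocytes at 0.1% final parasitemia.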
# SARS PLP yeast: qHTS of Yeast-based Assay for SARS-CoV PLP; S. cerevisiae expressing SARS-CoV PLpro, growth rescue; Potency, µM (titrated, usually from 32.9 µM), for inactives: at the highest dose activity, positive = growth rescue, most hits filed as activators; actives 0.19% (n = 330,000); AID 485353, 2010; calls by dose curve; also: potency is read from the fitted curve at half-maximal effect; 0% is about no effect; nearly all actives have a fitted effect of over 55% in size
# An asterisk follows results filed as active; i = inactive; ? = inconclusive; nt = not tested or not shown; [ ] = another dose, or the depositor's remark. Shown are actives, neighbours in structure and some others; about 19% of the full set was active somewhere. Unless noted, calls follow the shape of the dose curve; as a rule, active = well fitted curve in the direction sought with a large enough effect; inconclusive = small, poorly fitted or top-dose-only effect, or another doubt; inactive = no such curve, though single readings can be large; an effect the other way counts as inactive or inconclusive.
SMILES,CHX counter,AMA1-RON2 inh,Shiga inhibitor,Pf growth 96h,Pf growth 48h,SARS PLP yeast
CNc1c(NS(=O)(=O)c2ccc(C3CCCCC3)cc2)c(=O)oc2ccccc12,-2,-8%,-3,30%,8%,0%
CCN1C(=NCCCCO)N[C@@H](c2cccc(C(F)(F)F)c2)C(C(=O)OC)=C1C,-2,-2%,-2,?,?,-3%
CCOC(=O)N1CCc2c(sc3c2c(=O)n(Cc2ccccc2)c(=O)n3Cc2cccc(C)c2)C1,-2,-17%,-13,-27%,?,-12%
COc1ccc(S(=O)(=O)Nc2cccc3c2O[C@H](CN(C)C(=O)Nc2ccc(C(F)(F)F)cc2)[C@@H](C)CN([C@H](C)CO)C3=O)cc1,nt,-10%,nt,nt,nt,-18%
CN(C1=C(N2CCCCC2)C(=O)c2ccccc2C1=O)c1ccccc1,12,9.5µM*,-3,nt,8.3µM*,?
C[C@@H]1CN([C@H](C)CO)C(=O)CCCn2nncc2CO[C@@H]1CN(C)C(=O)c1ccncc1,nt,8%,nt,nt,nt,nt
CN(C)CCCN(C(=O)c1ccc(S(=O)(=O)N2CCc3ccccc32)cc1)c1nc2ccc(Cl)cc2s1,10,-28%,-16,5.2µM*,10µM*,-4%
COc1cc(/C=N/N=C(/C(=O)c2ccccc2)c2ccccc2)cc(OC)c1O,5,-30%,7,?,-7%,-38%
Cn1c(=O)cc(SCC(=O)NCC2COc3ccccc3O2)c2ccccc21 (centres undefined),4,11%,10,2.9µM*,4%,6%
Cc1onc(-c2c(F)cccc2Cl)c1C(=O)Nc1nc2ccccc2[nH]1,59*,12%,60*,-99%,nt,19%
CCOC(=O)CSC1=C(C#N)C(C)C2=C(CCCC2=O)N1 (centres undefined),15,-1%,33,-18%,14%,5%
c1ccc(-c2noc(CC3CCCCC3)n2)cc1,31*,8%,48*,-49%[5.75 µM],173%,0%
N=C1c2ccccc2CN1NC(=O)C1CC1,-1,7%,-13,-1%,0%,8%
CCn1c(CNC(=O)C2CCCCC2)cc2ccccc21,1,2%,20,9.3µM*,6%,-5%
O=C(/C=C\c1ccc2c(c1)OCO2)Nc1c2c(nn1-c1ccc(Cl)cc1)CSC2,-4,0%,-20,10µM*,?,-21%
CCC/C(=N\NC(=O)C1CC1)c1ccc(Br)cc1,3,7%,6,25%,?,5%
C/C(=N/NC(=O)CN1CCN(Cc2ccccc2Cl)CC1)c1ccncc1,1,3%,12,20%,-6%,17%
CCCCN(C)CCCNC(=O)C1CC(=O)N(Cc2ccc(OC)cc2)C1 (centres undefined),-4,4%,11,12µM*,19%,nt
CCOc1cc(S(=O)(=O)NCCc2ccccc2C)c(OCC)cc1-n1cnnn1,-3,-1%,0,?,?,-1%
Cc1ccc(CN2CC(C(=O)N3CCN(c4ccccc4Cl)CC3)CC2=O)cc1 (centres undefined),nt,-7%,nt,12µM*,6.6µM*,-8%
CN(C(=O)COC(=O)CCC(=O)c1ccc(F)cc1)C1CCCCC1,nt,12%,nt,nt,nt,12%
CCN1CCC(Nc2ccnc3cc(Cl)ccc23)CC1,-1,5%,3,0.0041µM*,0.033µM*,-2%
O=C1C=C(c2cccc(CO)c2)C[C@@H](c2ccc(Cl)cc2)C1,nt,7%,nt,0.47µM*,0.33µM*,0%
O=C(c1cccs1)N1CCN(c2nnc(-c3ccccc3)c3ccccc23)CC1,-3,-11%,-13,?,?,-3%
CN(C)C(=O)Oc1ccc(Br)cc1C(=O)Nc1ccc(F)c(Cl)c1,10,-8%,10,?,1.2µM*,-5%
SMILES,CHX counter,AMA1-RON2 inh,Shiga inhibitor,Pf growth 96h,Pf growth 48h,SARS PLP yeast
O=C(O)c1cccc(N/N=C/c2cn(-c3ccccc3)nc2-c2cccs2)c1,52*,15%,150*,66%,204%,-8%
CCCCCOC(=O)Cc1c(C)nc(-c2ccccc2)[nH]c1=O,-1,-5%,-7,?,1.9µM*,-3%
Cc1oc(-c2ccccc2)cc1C(=O)Nc1cccc2ccccc12,16*,-6%,13,0%,0%,-2%
CN1CCCC(CC2Oc3ccccc3Sc3ccccc32)C1 (centres undefined),-5,-9%,-15,?,13µM*,-11%
CCOc1ccc(C(=O)NCc2ccc3c(c2)OCO3)cc1OCC,-8,0%,nt,-11%,15%,3%
CCN1C(=O)[C@H]2[C@@H](c3ccc(OC)cc3)N[C@]3(CCCN(Cc4ccc(F)cc4)C3=O)[C@H]2C1=O,nt,-13%,nt,nt,nt,nt
O=C(O)COc1ccc(NC(=O)c2ccc3c(c2)C(=O)N(C2CCCCC2)C3=O)cc1,2,-19%,-14,-17%,?,-1%
CCC(C)(C)n1nnnc1CN1CCC(NC(=O)c2ccc(Br)cc2)CC1,4,-3%,-6,4.1µM*,?,24%
Cc1cc(C)cc(Nc2ncc3c(n2)CCCC3=O)c1,17*,6%,23,nt,312%,-2%
Cn1c(SCc2ccc(C#N)cc2)nnc1-c1ccncc1,1,2%,-1,9%,1%,-4%
O=C(c1cc2n(n1)C(C(F)(F)F)CC(c1ccco1)N2)N1CCc2ccccc2C1 (centres undefined),-1,-7%,-11,nt,?,-14%
O=c1c2ccccc2nc(-c2ccco2)n1-c1nc2ccccc2s1,2,3%,9,1µM*,0%,6%
N#Cc1c(-c2ccccc2)nc(SCC(=O)Nc2ccc(OC(F)(F)Cl)cc2)[nH]c1=O,-5,-12%,-4,3.7µM*,-17%,3%
CCc1ccc(N2C(=O)CN(Cc3cc(OC)c(OC)c(OC)c3)C2=S)cc1,-3,0%,-6,-19%,4%,4%
CCOc1ccc(C(=O)Nc2nnc(S(=O)(=O)Nc3ccccc3C)s2)cc1,-1,0%,1,?,38%,4%
O=C(CSc1nc(-c2cccs2)cc(C(F)(F)F)n1)NCCCN1CCOCC1,-2,-1%,14,0%,1%,1%
COc1ccc(C2C(C(N)=O)=C(C)Nc3ncnn32)cc1 (centres undefined),22*,17%,38,-3%,24%,8%
COC(=O)C1=C(c2ccc(F)cc2OCc2ccccc2)C[C@@H]2CC[C@H]1N2C(=O)NC1Cc2ccccc2C1,nt,-4%,nt,1.7µM*,?,1%
